According to PubChem BioAssay AID2315 (National Center for Advancing Translational Sciences (NCATS), 2010):
Screen size: about 290,000 compounds; about 27,000 (9.3%) were called active. The sample holds actives, similar compounds and a random draw of the others, so the mix is not that of the screen. Rule as the data show it: active = inhibition mostly above about 28% (no sharp cut-off); inactive = mostly below about 43%.

Experiment: A qHTS for Small Molecule Inhibitors of Shiga Toxin; also: 0% is about no effect
Conditions: Vero cells, Shiga toxin protein synthesis inhibition reporter; at 38.7 µM, stronger effect = higher value
With COC(=O)Cn1cc(C(=O)c2cccs2)c2ccccc21 the inhibition was 2.14% (inactive).
In the case of COc1ccc(-c2cc(=O)oc3cc(OC(C)C(=O)Nc4ccc(CN5CCOCC5)cc4)ccc23)cc1 (centres undefined), the inhibition is reported as -3.54% (inactive).
For Cc1ccccc1OCC(=O)Nc1ccc(S(=O)(=O)N2CCOCC2)cc1, the inhibition was -7.1% (inactive).
For Nc1cccc(CCc2nc3ccccc3[nH]2)c1, the inhibition was 91.8% (active).
With CCN(CC)CCN1C(=O)C(=O)/C(=C(/O)c2cnn(-c3ccccc3)c2C)C1c1cccs1 (centres undefined) the inhibition was 79.5% (active).
With O=C(CC1CCCCC1)NCc1ccc(F)cc1 the inhibition was 61.1% (active).
In the case of Cc1ccc(NC(=O)O/N=C/c2cccc([N+](=O)[O-])c2)cc1, the inhibition is reported as 70.8% (active).
For CCc1nonc1NC(=O)c1oc2ccc(Cl)cc2c1C, the inhibition was 1.67% (inactive).
For O=C(Nc1cccc(Cl)c1)Nc1nnc(-c2ccccc2)o1, the inhibition was -12.3% (inactive).
For Cc1cc(C)c2c(=O)[nH]c(SCC(=O)Nc3ccc(Br)cc3)nc2n1, the inhibition was 3.52% (inactive).
With CN1C(=O)/C(=C/C=C2\SCCN2C)OC1=S the inhibition was 70.4% (active).
With Nc1nc(Nc2ccccc2F)nc(NC2CCCCC2)c1[N+](=O)[O-] the inhibition was 2.97% (inactive).
For Cn1c(SCc2nc3ccccc3s2)nnc1-c1ccc2c(c1)OCO2, the inhibition was 59% (active).
With Cc1ccc(S(=O)(=O)c2c[nH]c3ccc(C)cc3c2=O)cc1 the inhibition was -5.73% (inactive).
In the case of OCCN1CCN(C(=S)c2ccc(-c3ccccc3)cc2)CC1, the inhibition is reported as 0.879% (inactive).
With O=C(CCCCCn1c(=S)[nH]c2ccsc2c1=O)NC1CCCCC1 the inhibition was -10.2% (inactive).
With Cc1ccc(NC(=O)c2oc(=O)c3ccccc3c2-c2ccccc2)c(C)c1 the inhibition was -10.4% (inactive).
In the case of CC1=C(C(=O)OCC2CCCCC2)C(c2ccc(F)cc2)NC(=O)N1 (centres undefined), the inhibition is reported as -7.87% (inactive).
With O=C1CN(C(=O)c2ccccc2F)C(c2ccc(F)cc2)c2cc(F)ccc2N1 (centres undefined) the inhibition was 18% (inactive).
With CCCn1nc(NS(=O)(=O)c2ccc(F)cc2)c2cc3ccccc3nc21 the inhibition was -7.87% (inactive).
In the case of COc1ccc(S(=O)(=O)N/N=C\c2ccc(OC)c(COc3ccc(C)cc3[N+](=O)[O-])c2)cc1, the inhibition is reported as -12.5% (inactive).
For Cc1cc(=O)oc2c3c(cc(OCC(=O)NCCC(=O)N[C@@H](C)C(=O)O)c12)OC(C)(C)CC3, the inhibition was -4.24% (inactive).
In the case of CCOc1ccc(NC(=O)CC(Cc2ccc(Cl)cc2)C(=O)O)cc1 (centres undefined), the inhibition is reported as -2.62% (inactive).
In the case of C/C(=N\NC(=O)Cc1ccccc1[N+](=O)[O-])c1cccnc1, the inhibition is reported as -10.2% (inactive).
For Cc1cc(Nc2ccc(C(=O)N3CCCCC3)cc2)c2cccc(C)c2n1, the inhibition was -5.1% (inactive).
With COc1ccc(CNC(=O)C(NS(=O)(=O)c2cccc3nsnc23)C(C)C)cc1 (centres undefined) the inhibition was -7.36% (inactive).
With CC(OC(=O)c1ccc2noc(-c3ccccc3)c2c1)C(N)=O (centres undefined) the inhibition was 1.23% (inactive).
For COc1ccc(S(=O)(=O)NCC(=O)NCc2cc(=O)n(C)c(=O)n2C)cc1F, the inhibition was -4.87% (inactive).
With CCCc1cc(=O)oc2c(C)c(OCC(=O)N3CCC(C(=O)O)CC3)ccc12 the inhibition was -4.56% (inactive).
For COC(=O)c1ccc(CNC(=O)C2CCC(=O)N(Cc3cccc(F)c3)C2)cc1 (centres undefined), the inhibition was -2.68% (inactive).
For CCCc1nc2ccccc2c(=O)n1NC(=O)c1c(O)c2ccccc2[nH]c1=O, the inhibition was 110% (active).
For O=C1CS(=O)CN1c1ccc(Oc2ccccc2)cc1 (centres undefined), the inhibition was -11.4% (inactive).
For COc1ccc(S(=O)(=O)Nc2ccc3c(c2)OCO3)cc1Cl, the inhibition was -1.27% (active).
With CCOC(=O)c1c(C)[nH]c(C(=O)COc2ccc3c(c2)OCO3)c1C the inhibition was 17.2% (inactive).
For O=C(N/N=C/c1c(O)n(C2CC2)c(=S)[nH]c1=O)c1ccccc1, the inhibition was 84.6% (active).
In the case of CCN(CC)CCCSc1nc2ccccc2s1, the inhibition is reported as 47.9% (inactive).
In the case of Cc1cccc([C@@H]2[C@@H]3C(=O)N(Cc4ccccc4)C(=O)[C@@H]3[C@]3(C)C(=O)N(c4ccc(Br)cc4)C(=O)N23)c1, the inhibition is reported as 10.9% (inactive).
For CC(C)CCC(C)NC(=O)c1ccc2nccnc2c1 (centres undefined), the inhibition was 95.5% (active).
With O=C(CN1CCC(NC(=O)Nc2ccccc2)CC1)Nc1cccc([N+](=O)[O-])c1 the inhibition was -6.37% (inactive).
In the case of Cc1ccc(NC(=O)CN2CCc3ccccc3C2)cc1C, the inhibition is reported as 17% (inactive).
In the case of C/C(N)=C(/C#N)C(=O)COC(=O)c1cc(-c2cccc(Br)c2)nc2ccccc12, the inhibition is reported as 5.3% (inactive).
In the case of O=C(NCc1ccccn1)C1CCN(S(=O)(=O)c2ccc(Br)cc2)CC1, the inhibition is reported as -33.7% (inactive).
For CCOc1ccc(N/C=C/C(=O)c2ccccc2)cc1, the inhibition was 69.8% (active).
With Cn1cc(CNC(=O)c2ccc(OC3CCN(Cc4ccccn4)CC3)cc2)cn1 the inhibition was 4.02% (inactive).
With COc1ccc2c(c1)CCc1c(C(=O)N3CCCC3)noc1-2 the inhibition was 55.2% (active).
With O=C(NCC1CCCO1)c1ccccc1-c1nc(-c2ccccc2Cl)no1 (centres undefined) the inhibition was 43.2% (active).
With O=C(c1cccs1)N1CCC(c2nc3ccccc3s2)CC1 the inhibition was 18.9% (inactive).
In the case of CCOc1ccc(OCc2ccc(C(=O)Nc3cccc(C)n3)o2)cc1, the inhibition is reported as 42% (active).
With Cc1ccc(C(C)C)cc1OCC(=O)Nc1ccccc1N1CCCC1 the inhibition was 38.7% (inactive).
For CN(C)c1ccc(S(=O)(=O)NCC(=O)NCC2CCCCC2)cc1[N+](=O)[O-], the inhibition was 3.92% (inactive).
For O=C1Nc2ccccc2/C1=C/c1ccnc2ccccc12, the inhibition was 19.4% (inactive).
In the case of O=C(Cc1ccccc1)Nc1ccc(NC(=O)c2cccnc2)cc1, the inhibition is reported as -11.9% (inactive).
With O=C(Nc1cccc(S(=O)(=O)Nc2ccc(Cl)cc2)c1)c1ccc2c(c1)OCCO2 the inhibition was 11.3% (inactive).
For CCCOc1ccc(C2=CSC3=NCCN23)cc1Cl, the inhibition was -7.6% (inactive).
In the case of Cn1c(SCC(=O)c2ccc(F)cc2)nnc1-c1ccccn1, the inhibition is reported as 21.4% (inactive).
With CC(C)C(=O)NCc1cc(-c2ccc(Cl)cc2)no1 the inhibition was 10.8% (inactive).
With CCN1CCN(C(=O)C2CCN(S(=O)(=O)c3cc(Cl)ccc3Cl)CC2)CC1 the inhibition was -5.92% (inactive).
With NC(=S)N/N=C/c1ccc([N+](=O)[O-])cc1 the inhibition was 4.32% (inactive).
For CCN(CC(=O)NCCCN1CCOCC1)S(=O)(=O)c1cc(Cl)ccc1Cl, the inhibition was 10.6% (inactive).
With O=C(CN(Cc1ccc(Br)cc1)S(=O)(=O)c1ccccc1)NCc1ccncc1 the inhibition was -14.3% (inactive).
For Cc1cc(-n2nc(C)cc2C)n2nc(C)c(-c3ccccc3)c2n1, the inhibition was -5.33% (inactive).
In the case of CCC1Sc2ccc(S(=O)(=O)CCC(=O)NCc3cccs3)cc2NC1=O (centres undefined), the inhibition is reported as -5.71% (inactive).
In the case of COc1ccc2ccccc2c1/C=N/NC(=O)c1cc(C)[nH]n1, the inhibition is reported as 7.72% (inactive).
In the case of Cc1ccc(-n2[nH]c(C)c(/C=N/NC(=O)c3cccc([N+](=O)[O-])c3)c2=O)cc1C, the inhibition is reported as 62.4% (active).
In the case of O=C(c1cccc([N+](=O)[O-])c1)N1CCN(C(=O)c2ccco2)CC1, the inhibition is reported as -3.08% (inactive).
In the case of CCCCC[C@H]1CN(C2CCCCC2)C(=O)[C@@H]1CC(=O)NCc1ccc(OC)cc1, the inhibition is reported as -2.81% (inactive).
For COc1ccc2c(c1)CCc1c(C(=O)N3CCc4ccccc4C3)noc1-2, the inhibition was 26.1% (inactive).
For O=C(Nn1c(-c2ccccc2)nc2ccccc2c1=O)c1ccc([N+](=O)[O-])cc1, the inhibition was -8.82% (inactive).
With CCOCCCNC(=O)c1ccc(CS(=O)(=O)c2cccc(C(F)(F)F)c2)o1 the inhibition was 21.3% (inactive).
In the case of COc1ccc(NC(=O)NNC(=O)COc2cc(C)c(Cl)c(C)c2)c(OC)c1, the inhibition is reported as -7.12% (inactive).
In the case of O=C(CN1C(=O)c2ccccc2S1(=O)=O)NC1CCCCC1, the inhibition is reported as -0.163% (inactive).
For S=C(NCc1ccco1)Nc1ccc2c(c1)OCCO2, the inhibition was 69.3% (active).
In the case of COc1ccc(/C=C2\SC(=S)N(CC(=O)NNC(=O)c3ccncc3)C2=O)cc1, the inhibition is reported as 30.3% (inactive).
In the case of O=C(O)c1ccc(/C=C2\SC(=S)N(NC(=O)c3ccc(Br)cc3)C2=O)cc1, the inhibition is reported as -9.68% (inactive).
In the case of COc1ccc(C(=O)NC(=S)NC2CCCCC2)cc1, the inhibition is reported as 91.2% (active).
In the case of Cc1ccc(CN2CCC(n3nccc3NC(=O)CCCc3ccccc3)CC2)o1, the inhibition is reported as 21.2% (inactive).
With COC(=O)c1ccccc1N=Nc1c(C)[nH][nH]c1=O the inhibition was 1.81% (inactive).
For CC(C)(C)C1CCC(C(=O)NCC(c2cccs2)N2CCOCC2)CC1 (centres undefined), the inhibition was -2.93% (inactive).
For Cc1ccc(OC(=O)c2cc3ccccc3o2)cc1, the inhibition was 27.5% (inactive).
With COc1ccccc1Oc1ccc(N2CC(C(=O)OCC(=O)c3ccc(F)cc3)CC2=O)cc1 (centres undefined) the inhibition was 7.33% (inactive).
For N#CC(=C1CCCC1)c1nc(-c2ccc(Cl)cc2)cs1, the inhibition was 50.4% (active).
For CCC(=O)NCCc1nc2ccccc2n1CC, the inhibition was -5.67% (inactive).
With O=S(=O)(c1ccc(Cl)cc1)c1nc(-c2ccco2)oc1N1CCCCC1 the inhibition was -0.989% (inactive).
For CCOC(=O)[C@@H]1[C@H]2COc3cc(OC)ccc3[C@@H]2N2C(=O)N(c3cccc(C)c3)C(=O)[C@@]12C, the inhibition was -1.2% (inactive).
In the case of COc1ccc(/C=N\NC(=O)c2sc(N)nc2C)cc1OC, the inhibition is reported as 15.2% (inactive).
In the case of Cc1nc(N2CCCCC2)sc1C=O, the inhibition is reported as 17.8% (inactive).
With Nc1nc(SCc2cccc(Br)c2)n[nH]1 the inhibition was 14.2% (inactive).
With O=C(Cc1ccccc1)Nc1ccc(C(=O)Nc2ccccc2C(=O)O)cc1 the inhibition was -19.6% (inactive).
With NC(=O)C1CCN(C(=O)COc2cccc3cccnc23)CC1 the inhibition was 33.9% (inactive).
With COc1ccc(NC(=O)CNC(=O)Cc2ccccc2)cc1OC the inhibition was 3.87% (inactive).
In the case of COc1ccc(CNC(=O)C(C)n2nc(C)c3c(C)n(-c4ccccc4)nc3c2=O)c(OC)c1 (centres undefined), the inhibition is reported as -6.6% (inactive).
With Cc1cc(S(=O)(=O)NC2CCCC2)ccc1-n1cnnn1 the inhibition was -8.85% (inactive).
In the case of CN(C)N1C(N)=C(C#N)C(c2ccc(Br)cc2)C2=C1CCCC2=O (centres undefined), the inhibition is reported as -14.3% (inactive).
With CC(Sc1nc(-c2ccccc2)cc(C(F)(F)F)n1)C(=O)Nc1ccc2c(c1)OCO2 (centres undefined) the inhibition was -14.3% (inactive).
